Measurements from ChEMBL document CHEMBL3988442, “University of Dundee, Small-Polar-MMV Screening Library” (2021).
The campaign covered roughly 48,000 compounds. About 13,000 (27%) showed an effect of 50% or more. The list shows a part of the results.

These compounds were tested on Wolbachia pipientis (assay: Anti-Wolbachia Cell-Based Screen). Conditions: 5 µM.
Assay type: functional
Design: scale not given: in the data most compounds retested in dose-response had high values

| Structure (SMILES) | Percent Effect [%] |
| --- | --- |
| CC(c1ccccc1F)N1CCN(C(=O)Cc2ccncc2)CC1 (configuration not stated) | -4.813 |
| CN(C)CCN(C)C[C@H]1CN2CC[C@H]1C[C@@H]2CNC(=O)Nc1ccsc1 | 9.133 |
| O=C(CC1CC1)N1C[C@H]2CCN[C@H]2C1 | 112.4 |
| CCn1ccnc1CN1CCCN(C(=O)Cc2ccccc2C)CC1 | 129.6 |
| Cc1ccccc1CC(=O)N1C[C@@H](O)[C@H](N2CCC(F)(F)CC2)C1 | 138.7 |
| COCC1CC2(CCN(c3cc(OC)ncn3)CC2)CN1C(C)C.O=C(O)C(F)(F)F (configuration not stated) | 103.7 |
| CN(CC1Cc2ccccc2CN1C)C(=O)Cc1cccs1 (configuration not stated) | 4.108 |
| CCOCC(O)CN1CCN(C(=O)Cc2ccccc2C)CC1 (configuration not stated) | -8.235 |
| Cc1ccc([C@]2(O)CC[C@H]3CN(Cc4ccccc4F)C[C@H]32)nc1.O=C(O)CC(O)(CC(=O)O)C(=O)O | 152.5 |
| CCNC(=O)CCC(=O)NC(C)Cc1ccccc1Br (configuration not stated) | 15.31 |
| CS(=O)(=O)N1CCC2(CCCN(Cc3ccccn3)C2)CC1.O=C(O)C(F)(F)F | 4.513 |
| O=C(CC(F)(F)F)N1C[C@H]2CCN[C@H]2C1 | 92.17 |
| COCCN1CCC2(C1)CN(c1ncc(F)cn1)C2.O=C(O)C(F)(F)F | 4.032 |
| CC(Cn1cncn1)NCc1n[nH]c2c1CCCCC2 (configuration not stated) | -17.11 |
| Cc1nnc([C@@H]2C[C@H]3CN(C4CCC4)C[C@H]3O2)[nH]1.O=C(O)C(F)(F)F | 6.797 |
| Nc1ncccc1CN1C[C@@H]2CC[C@H](C1)N(CC1CC1)C2=O | 7.202 |
| O=C(O)C(F)(F)F.c1cc(CN2CC[C@@H]3CN(c4cnccn4)C[C@@H]3C2)ccn1 | 126.3 |
| CN1Cc2ccccc2NC(=O)C12CCNC2 (configuration not stated) | 111 |
| Cc1ccc(N2CCC3(CCCN3Cc3ccn(C)n3)CC2)nn1.O=C(O)C(F)(F)F | 10.32 |

| Structure (SMILES) | Percent Effect [%] |
| --- | --- |
| Cc1cc(CN2C[C@@H]3CCCO[C@@H]3[C@H](Nc3ccccn3)C2)no1.O=C(O)C(F)(F)F.O=C(O)C(F)(F)F | 7.146 |
| CC(C)N1CCOC(c2ccnc(N(C)C)n2)C1 (configuration not stated) | 82.78 |
| Fc1cnc(N2C[C@H]3CN(Cc4cccc(F)c4)C[C@H]3C2)nc1.O=C(O)C(F)(F)F.O=C(O)C(F)(F)F | 5.307 |
| c1cc(CN2CCO[C@@H]3CNC[C@@H]32)co1 | -20.72 |
| Cc1cnc(NCCc2c[nH]cn2)nc1-c1ccnn1C | -2.604 |
| CCC1CNCc2cc3c(C)ccc(C)c3nc2O1 (configuration not stated) | 108.6 |
| Cl.O=C(C1CCC1)N1CCC2(CCNCC2)C1 | -22.91 |
| O=S1(=O)CCC(n2cc(C3=CCN(CCn4cccc4)CC3)cn2)C1 (configuration not stated) | -6.845 |
| COc1cccc(CC(C)NCC(=O)Nc2ccccc2C)c1 (configuration not stated) | 0.2022 |
| O=C(c1ccc[nH]1)N1CCCC2(CCCN2Cc2cccnc2)C1 (configuration not stated) | 22.1 |
| Fc1cccc(CN2C[C@@H]3CN(c4ncccn4)C[C@@H]3C2)c1.O=C(O)C(F)(F)F.O=C(O)C(F)(F)F | 102.6 |
| O=C(O)C(F)(F)F.O=C1[C@@H]2CN(Cc3ccccn3)C[C@H]2CCN1c1cncnc1 | 16.77 |
| COCC1CN(c2ccc(C#N)c(Cl)c2)CCO1 (configuration not stated) | -25.31 |
| Cc1ccc(N2CC[C@@H]3CN(Cc4c[nH]cn4)C[C@@H]3C2)nn1 | -8.039 |
| O=C(O)C(F)(F)F.O=C(O)C(F)(F)F.O=C(O)CN1CCC(F)(F)C2(CCN(c3ccccn3)C2)C1 (configuration not stated) | -9.228 |
| Cc1cccc(Nc2ccc(C3CCCCN3)cn2)n1 (configuration not stated) | 86.37 |
| Cc1noc(C)c1CN1C[C@@H]2CN(C(=O)c3cnccn3)C[C@@H]2C1.O=C(O)C(F)(F)F | 12.22 |
| CN1CCC2(CC1)C(=O)N(C)c1ccc(F)cc12.Cl | -19.58 |
| Cc1cccc(CN2C[C@@H]3CN(Cc4ccoc4)CCO[C@@H]3C2)n1.O=C(O)C(F)(F)F.O=C(O)C(F)(F)F.O=C(O)C(F)(F)F | -28.06 |

| Structure (SMILES) | Percent Effect [%] |
| --- | --- |
| Cc1noc(C)c1CN(C)C(=O)CN1CC(c2ccccc2)CC1=O (configuration not stated) | -0.5183 |
| CCN1CCOCC2(C1)CN(C(=O)c1c(C)noc1C)CCO2 (configuration not stated) | 103.8 |
| Cc1cccc(CN2C(=O)C[C@H]3[C@@H]2CCN3Cc2cccs2)n1.O=C(O)C(F)(F)F.O=C(O)C(F)(F)F | 4.955 |
| COCCN1CC[C@]2(CN(Cc3ccccn3)C[C@H]2C)C1=O.O=C(O)C(F)(F)F.O=C(O)C(F)(F)F | -7.652 |
| CC(Cn1ccnc1)NS(=O)(=O)c1ccc(C#N)c(Cl)c1 (configuration not stated) | 2.375 |
| CN1CCN(c2ccc(CO)cc2F)CC1 | 13.78 |
| O=C(C1CC(=O)N(c2ccccc2)C1)N1CCC2(CC1)OCCO2 (configuration not stated) | -2.385 |
| CN(C)Cc1cncc2c1CCN(CC(=O)N(C)C)C2 | 91.67 |
| CC(Cc1c(F)cccc1F)NC(=O)Nc1cnn(CC(N)=O)c1 (configuration not stated) | 0.8263 |
| CN(c1ncccc1C#N)C1CCN(CCc2ccccn2)CC1 | 3.648 |
| O=C(O)C(F)(F)F.c1cncc(CN2C[C@H]3CCC[C@@H](CNc4cnccn4)[C@H]3C2)c1 | 134.5 |
| Cn1cc(N2C(=O)CC[C@@H]3[C@H]2CCN3Cc2ccncc2)cn1.O=C(O)C(F)(F)F.O=C(O)C(F)(F)F | -8.311 |
| O=C(NCC(=O)N1CCC2(CC1)OCCO2)c1ccoc1 | 92.23 |
| FC(F)CN1CCOC(Cn2cccn2)C1 (configuration not stated) | 120.3 |
| O=C(NC[C@H]1C[C@@H]2CCN1C[C@@H]2CN1CCCCC1)Nc1ccccc1 | -4.847 |
| CCOCCC(=O)N1C[C@H]2CC[C@@H]1CN(Cc1ccncc1)C2 | 3.16 |
| COc1cccc(CCNCc2c(C)nn(C)c2N(C)C)c1 | -6.952 |
| CC[C@H]1CN2CC[C@H]1C[C@@H]2CNCc1cccc(C#N)c1 | 6.24 |
| COCCN1C[C@@H](C)[C@@]2(COCCN(C(=O)c3ccncc3)C2)C1.O=C(O)C(F)(F)F.O=C(O)C(F)(F)F | 2.912 |
